Hits are enriched below; roughly 3.7% of the tested compounds scored in any of these assays.
PI5P4K alpha inh = PI5P4K alpha (human) kinase inhibition | P48426 | PI5P4Kalpha enzyme, ADP-Glo luminescence, 60 min; active compounds read low | max response, % | actives 1.2% (n = 330,000); active = max response of -50% or lower; inconclusive = between -30% and -50%; inactive = -30% or higher; also: value at the top dose of about 77 µM; % is scaled to controls: 0 for no effect and ±100 for the full control effect
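Reactions run in 0.038 M HEPES pH 7.4, 0.28 mM EGTA, 0.1% CHAPS and 5% DMSO, with PI5P4Kalpha, substrate, compound and 5 microM ATP final, one hour at room temperature. Readout is ADP-Glo luminescence.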
PLK1 PBD inh = blocks phosphopeptide binding to human PLK1 polo-box domain. P53350. Plk1 PBD binding of FITC phosphopeptide, fluorescence polarization. Potency, µM, for the others: max response, negative = inhibition, usual class: inhibitors. actives 2.8% (n = 360,000); also: potency is read from the fitted curve at half-maximal effect; series mostly up to about 57 µM; % is scaled to controls: 0 for no effect and ±100 for the full control effect; nearly all actives have a fitted effect of over 65% in size
VDR inhibitor = inhibitors of human vitamin D receptor; VDR-SRC2-3 peptide fluorescence polarization, 2 h; Potency, µM, inactives show max response, negative = inhibition, usual class: inhibitors; actives 0.93% (n = 400,000); AID 504847; P11473; also: potency is read from the fitted curve at half-maximal effect; % is scaled to controls: 0 for no effect and ±100 for the full control effect
Target sequence (P11473 whole entry, looked up): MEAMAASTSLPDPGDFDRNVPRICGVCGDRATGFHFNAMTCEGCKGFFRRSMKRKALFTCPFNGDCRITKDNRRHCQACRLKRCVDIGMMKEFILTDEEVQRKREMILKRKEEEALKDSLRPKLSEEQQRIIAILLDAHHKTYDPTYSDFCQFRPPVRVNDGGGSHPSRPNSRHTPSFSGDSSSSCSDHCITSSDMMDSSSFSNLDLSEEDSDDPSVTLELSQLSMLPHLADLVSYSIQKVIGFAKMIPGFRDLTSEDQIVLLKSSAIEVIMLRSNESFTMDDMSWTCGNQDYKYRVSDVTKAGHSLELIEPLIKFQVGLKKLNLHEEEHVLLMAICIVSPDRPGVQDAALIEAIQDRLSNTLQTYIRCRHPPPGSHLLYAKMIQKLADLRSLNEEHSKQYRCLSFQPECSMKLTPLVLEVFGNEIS
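Inhibition of the VDR/SRC2-3 peptide interaction is quantified by fluorescence polarization. Compounds (23 nl, pintool) incubate with the reagents for 2 hours at ambient room temperature.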
TCR act = T cell receptor activation; primary human leukocytes, anti-CD3, IL-2 HTRF, 48 h; Potency, µM (highest dose often 9.22 µM), for inactives: at the top dose activation of IL-2 secretion, actives largely listed as activators; 330,000 tested, under 10 active; also: % of control where 0% means no effect
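Compounds are tested in HTS on primary human leukocytes co-incubated with a-CD3 beads for 48 hr. IL-2 output is measured by time-resolved FRET.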
WRN inhibitor = inhibitors of human WRN helicase. Q14191. WRN helicase unwinding, fluorescent forked duplex, kinetic. Potency, µM (highest dose often 114 µM), without a hit: top-dose activity change, negative = inhibition, usual class: inhibitors. actives 0.46% (n = 360,000). AID 651768; also: potency is read from the fitted curve at half-maximal effect; % is scaled to controls: 0 for no effect and ±100 for the full control effect; nearly all actives have a fitted effect of over 55% in size
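Fluorescence dequenching readout, ex 525 nm/em 598 nm, kinetic mode: forked duplex DNA (100 nM final) with adjacent fluorophore and quencher unwound by WRN (20 nM final) with 2 mM ATP. Compound preincubation 15 min, room temperature.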
FEN1 inh = human FEN1 inhibition. P39748. Recombinant FEN1 flap cleavage, fluorescence, 15 min. Potency, µM (top dose mostly 114 µM), inactives show top-dose activity change, negative = inhibition, actives largely listed as inhibitors. actives 0.35% (n = 390,000); also: potency is read from the fitted curve at half-maximal effect; % is scaled to controls: 0 for no effect and ±100 for the full control effect; nearly all actives have a fitted effect of over 65% in size
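Read-out was taken twice, immediately and after 15 min, following addition of 50 nM substrate to 10 nM FEN1 that had sat with test compound for 15 min at room temperature. Curves came from a four-parameter Hill model.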
Starred values were filed as active, the others as inactive; ? = inconclusive; . = not tested or not shown; ! = not confirmed by another sample; [ ] = remark or other dose. Unless noted, calls follow the shape of the dose curve; as a rule, active = well fitted curve in the direction sought with a large enough effect; inconclusive = small, poorly fitted or top-dose-only effect, or another doubt; inactive = no such curve, though single readings can be large; an effect the other way counts as inactive or inconclusive.

SMILES	PI5P4K alpha inh	PLK1 PBD inh	VDR inhibitor	TCR act	WRN inhibitor	FEN1 inh
COC(=O)/C=C\C(C#N)(C#N)N=Cc1ccc(OC)cc1	1.5	9.47µM*	12.6µM*	4.6%	56.2µM*	-2.8%
COc1ccc2c(c1OC)C(=O)OC2c1ccc(O)cc1 (centres undefined)	.	.	-4.8%	.	.	-2.2%
O=C(C[n+]1cc(Br)cc(Br)c1)c1ccc2c(c1)CCCC2	.	.	.	.	.	-7.9%
COc1cccc(NC(=O)CN(C)C(=O)c2cc(-c3ccccc3)nc3ccccc23)c1	-3.1	-0.9%	-2.1%	-0.1%	-5.2%	-20.9%
O=C(Nc1nc(=O)[nH]s1)c1ccccc1	0.3	-18.7%	6.3%	-3.6%	3.0%	-4.0%
Cn1c(O)c(N=NC(=O)CNC(=O)c2ccccc2)c2ccccc21	2.8	4.4%	1.0%	-3.6%	-7.0%	-7.4%
CCOC(=O)C1=C(C)N[C@@]2(O)c3ccccc3C(=O)[C@@]12O	-1.2	-0.7%	-17.3%	2.0%	1.4%[57.1 µM]	-1.1%
COc1ccc(N(CC(=O)NCC(C)C)S(=O)(=O)c2ccccc2)cc1	-26.3	18.9µM*	?	-13.4%	6.4%	5.9%
C=CC(C1=CC(=O)C(OC)=CC1=O)c1ccc(OC)cc1 (centres undefined)	.	.	11.2µM*	.	.	.
CCOC(=O)c1c(C)n(-c2ccc(OC)cc2)c2ccc(O)c(CN(C)C)c12	1.2	29.9µM*	-12.4%	-3.0%	12.1%	-5.4%
S=c1[nH]nc(C2CCCCC2)n1/N=C/c1cccc(Br)c1	-4.9	-14.3%	2.4%	-1.0%	0.3%	8.3%
COc1cccc(CNC(=O)CCS(=O)(=O)c2ccc3c(c2)CC(C)N3C(=O)C2CC2)c1 (centres undefined)	1.0	21.2µM*	-12.1%	7.3%	3.9%	-1.4%
CSc1ccc(C(c2c(C)[nH][nH]c2=O)c2c(C)[nH][nH]c2=O)cc1	-4.3	?	-27.5%	0.5%	8.4%[57.1 µM]	-10.2%
CCN1CCN(C(=O)c2cnn(-c3ccc(F)cc3)c2-n2cccc2)CC1	.	.	3.5%	.	.	2.9%
Nc1nc(Nc2cccc(Cl)c2)nc(NCCO)c1[N+](=O)[O-]	-63.2*	-6.5%	13.1%	2.7%	-33.1%	?
N#C/C(=C/c1ccc(N2CCOCC2)o1)c1nc2ccccc2[nH]1	-21.4	100.6%	-22.6%	19.4%[46.1 µM]	56.2µM*	?
CSCCC(NC(=O)c1ccccc1)C(=O)OCC(=O)Nc1ccc(C)c(Cl)c1 (centres undefined)	-9.9	21.2µM*	?	.	2.7%	-22.9%
O=C(CNC(=O)c1ccc(F)cc1)N/N=C/c1ccc(O)c([N+](=O)[O-])c1	-65.4*	4.5%	5.0%	1.7%[46.1 µM]	-23.5%	-0.8%
CC(=O)N1c2ccc(S(=O)(=O)N3CCCCCC3)cc2CC1C(=O)NCc1cccc(F)c1 (centres undefined)	.	.	-0.6%	.	.	-0.4%
Cc1cccc2sc(NNC(=O)c3cc(=O)c4ccccc4o3)nc12	-52.0*	?	?	-5.3%	-0.1%	-15.0%
O=C(C[n+]1ccncc1)c1ccc2ccccc2c1	.	.	.	.	.	1.3%
O=C(O)COc1ccccc1C=NNC(=O)c1ccc(NS(=O)(=O)c2cccs2)cc1	-57.4*	-1.5%	5.2%	-3.5%	-19.9%	-0.7%
CCOC(=O)/C=C1\SCC(=O)N1CC(=O)c1ccc[nH]1	-53.4*	-1.3%	-0.6%	2.5%	-6.7%[11.6 µM]	-1.7%
Cc1cccc(C)c1-n1ncc(C(=O)N2CCN(c3ncccn3)CC2)c1C1CCN(C(=O)OC(C)(C)C)CC1	.	.	20.0%	.	.	16.1%
Cc1nc2ccccc2c(=O)n1NC(=O)c1ccco1	0.8	-8.3%	-7.1%	-7.5%[46.1 µM]	-8.1%	-4.2%
NC(CO)C(=O)NNCc1ccc(O)c(O)c1O (centres undefined)	-54.2*	6.7µM*	44.7µM*!	-2.1%	-1.8%[11.6 µM]	20µM*
COc1ccc(OC)c2sc(N3CCN(C(=O)c4ccco4)CC3)nc12	.	.	-3.7%	.	.	-20.1%
